Hits are enriched below; roughly 3.5% of the tested compounds scored in any of these assays.
Mtb UGM inh: M. tuberculosis UGM enzyme inhibitors, primary screen, biochemical, fluorescence polarization, single point | inhibition, % at 10 µM | purified UGM, fluorescence polarization probe displacement | actives 0.06% (n = 320,000); in the data active = inhibition above about 10%, passing the limit was not always enough
Target sequence (P9WIQ1 whole entry, looked up): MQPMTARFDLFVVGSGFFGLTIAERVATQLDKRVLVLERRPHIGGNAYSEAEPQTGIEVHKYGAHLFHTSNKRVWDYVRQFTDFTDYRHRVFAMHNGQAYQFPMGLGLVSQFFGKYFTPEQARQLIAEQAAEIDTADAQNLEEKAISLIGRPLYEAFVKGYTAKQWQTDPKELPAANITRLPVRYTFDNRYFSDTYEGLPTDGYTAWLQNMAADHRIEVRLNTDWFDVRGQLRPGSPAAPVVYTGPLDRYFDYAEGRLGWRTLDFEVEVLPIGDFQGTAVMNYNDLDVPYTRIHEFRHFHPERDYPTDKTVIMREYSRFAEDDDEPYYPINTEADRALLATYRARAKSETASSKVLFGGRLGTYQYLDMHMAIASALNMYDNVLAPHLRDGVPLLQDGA
GDH-TPI inh: GDH-TPI coupling enzyme inhibitors, primary screen, artefact control for M. tuberculosis FBA inhibitor project, biochemical, absorbance, full deck. inhibition, % at 4.8 µM. GDH-TPI coupled enzyme counterscreen, NADH absorbance. actives 1.2% (n = 360,000); in the data active = inhibition above about 30%;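 also: 0% = DMSO wells and 100% = wells lacking the enzyme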
Rv3671c protease: Rv3671c serine protease inhibitors, primary screen, biochemical, fluorescence polarization, M. tuberculosis H37Rv; P9WHR9; inhibition, % at 5.96 µM; actives 0.048% (n = 320,000); in the data active = inhibition above about 38%;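 also: extracellular domain of Rv3671c used as enzyme; 0% = enzyme with DMSO and 100% = no enzyme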
FBA Mtb inh: Mtb FBA enzyme inhibitors, primary screen, biochemical, fluorescence, strain H37Rv; Fructose-bisphosphate aldolase (Mycobacterium tuberculosis (strain ATCC 25618 / H37Rv)), …; purified M. tuberculosis FBA, fluorescence read-out; inhibition, % at 1 µM; actives 2.3% (n = 360,000); in the data active = inhibition above about 27%;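 also: 0% = vehicle and 100% = reference inhibitor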
Starred values were filed as active, the others as inactive.

For O=C(COC(=O)/C=C/c1cccc(C(F)(F)F)c1)Nc1cccc(S(=O)(=O)NC2=NCCC2)c1 the results were GDH-TPI inh 0.9 and FBA Mtb inh -1.4.
For CCc1n[nH]c(=S)n1/N=C/c1ccc(N(CC)CC)cc1 the results were Mtb UGM inh 0.2, GDH-TPI inh 47.6*, Rv3671c protease 6.1 and FBA Mtb inh -5.4.
`Cc1noc(C)c1COC(=O)c1cc2c3ccccc3n(C)c2s1` gave Mtb UGM inh 3.8, GDH-TPI inh 39.5*, Rv3671c protease -24.3 and FBA Mtb inh 4.8.
O=C(O)c1cc2c(ccc3ccccc32)oc1=O was read as Mtb UGM inh 2.6, GDH-TPI inh 9.7, Rv3671c protease -0.8 and FBA Mtb inh active.
`COc1ccc(/C=N/NC2=NS(=O)(=O)c3ccccc32)cc1OC` gave Mtb UGM inh 2.1, GDH-TPI inh 34.9*, Rv3671c protease -3.4 and FBA Mtb inh -3.5.
Clc1ccccc1-c1nnc(-c2cccnc2)o1 was read as Mtb UGM inh 0.2, GDH-TPI inh -4.3, Rv3671c protease -5.3 and FBA Mtb inh 1.5.
`Cc1ccc(N2CC(NC(=O)C3CC3)CC2=O)cc1` (stereo unspecified) gave Mtb UGM inh 3.3, GDH-TPI inh -6.5, Rv3671c protease 10.2 and FBA Mtb inh -0.2.
CN(C)c1ccc2c(=O)cc[nH]c2c1 was read as FBA Mtb inh active.
`CC(=O)c1cccc(CN2CCC(CO)(CCCc3ccccc3)CC2)c1` gave Mtb UGM inh 2.1, GDH-TPI inh 11.5, Rv3671c protease 1.1 and FBA Mtb inh 139.0*.
COc1ccc(CCNc2oc(-c3ccc(OC)c(OC)c3)nc2P(=O)(OC)OC)cc1OC was read as Mtb UGM inh 2.3, GDH-TPI inh 18.7, Rv3671c protease 12.3 and FBA Mtb inh 165.3*.
For COc1cc([C@H]2Oc3cc([C@H]4Oc5cc(O)cc(O)c5C(=O)[C@@H]4O)ccc3O[C@@H]2CO)ccc1O the results were Mtb UGM inh 0.1, GDH-TPI inh 33.7*, Rv3671c protease -3.0 and FBA Mtb inh 5.3.
COc1ccc(C(=O)/C=C/Nc2cc(C)on2)c(OC)c1 was read as Mtb UGM inh 1.3, GDH-TPI inh 40.2*, Rv3671c protease 8.9 and FBA Mtb inh 2.1.
COc1ccc2ccc(=O)oc2c1CC=C(C)C was read as Mtb UGM inh 1.0, GDH-TPI inh 8.8, Rv3671c protease -1.6 and FBA Mtb inh 1.9.
For COc1ccc(NC(=O)C(OC(=O)Cn2cnc3c2c(=O)n(C)c(=O)n3C)c2ccccc2)cc1Cl (stereo unspecified) the results were GDH-TPI inh 13.6 and FBA Mtb inh 3.0.
For O=C(NCCO)c1cccc(-c2cnc3cccnn23)c1 the results were GDH-TPI inh 13.7 and FBA Mtb inh 156.1*.
`O=C(/C=C/[C@H]1O[C@@H](n2ccc(=O)[nH]c2=O)[C@H](O)[C@@H]1O)NCC1CCCO1` (stereo partly specified) gave FBA Mtb inh -0.6.
For O=C(NCc1ccccc1)Nc1cccn(Cc2ccc(F)cc2)c1=O the results were Mtb UGM inh -0.3, GDH-TPI inh -7.0, Rv3671c protease -2.5 and FBA Mtb inh 13.6.
`CCOC(=O)c1ccc(NC(=O)/C=C/c2cccs2)cc1` gave Mtb UGM inh 3.1, GDH-TPI inh 31.6*, Rv3671c protease -13.7 and FBA Mtb inh -1.4.
`COc1ccccc1N1CCN(C(=O)CSc2nc(-c3ccco3)cc(C(F)(F)F)n2)CC1` gave Mtb UGM inh -1.2, GDH-TPI inh 31.7*, Rv3671c protease -5.8 and FBA Mtb inh 0.3.
For O=C(CCCSc1nc(-c2ccco2)cc(C(F)(F)F)n1)NCC1CCCO1 (stereo unspecified) the results were Mtb UGM inh 2.5, GDH-TPI inh 32.9*, Rv3671c protease 5.2 and FBA Mtb inh -0.3.
For N=c1c(C(=O)NCc2ccc(F)cc2)cc2c(=O)n3ccccc3nc2n1CC1CCCO1 (stereo unspecified) the results were Mtb UGM inh -1.3, GDH-TPI inh 13.4, Rv3671c protease -5.1 and FBA Mtb inh active.
For Cc1cc(-c2nc3ncccc3o2)ccc1NC(=O)CC(C)C the results were Mtb UGM inh -0.2, GDH-TPI inh 13.9, Rv3671c protease -2.1 and FBA Mtb inh active.
Screening CC(=O)Nc1ccc(NC(=O)Nc2ccccc2)cc1 returned Mtb UGM inh 1.3, GDH-TPI inh -5.5, Rv3671c protease -8.0 and FBA Mtb inh 0.5.
`N#Cc1ccc(C(=O)N/N=C/c2cn(CC(=O)O)c3ccccc23)c(F)c1` gave Mtb UGM inh 4.6, GDH-TPI inh 35.7*, Rv3671c protease -16.2 and FBA Mtb inh -5.6.
`CC1=C(C(=O)N(C)C)CC(CC(=O)NCCc2ccccn2)C(=O)N1Cc1ccc(F)cc1` (stereo unspecified) gave GDH-TPI inh -5.2 and FBA Mtb inh 1.3.
`O=C(N/N=C/c1ccc(Br)o1)c1ccc2c(c1)OCCO2` gave Mtb UGM inh -0.4, GDH-TPI inh 41.4*, Rv3671c protease -2.1 and FBA Mtb inh 0.7.
`CC(C)(C)c1ccc(S(=O)(=O)N2CCN(C(=O)C3CCC3)CC2)cc1` gave Mtb UGM inh -2.0, GDH-TPI inh 5.7, Rv3671c protease -0.8 and FBA Mtb inh -0.5.
Screening COc1ccc(-c2nnc(NC(=O)c3ccc(S(=O)(=O)N4CCCc5ccccc54)cc3)o2)cc1 returned Mtb UGM inh -0.9, GDH-TPI inh 36.7*, Rv3671c protease -11.4 and FBA Mtb inh -0.8.
Screening CCCOc1ncnc2c1[nH]c1ccc(OC)cc12 returned Mtb UGM inh -0.9, GDH-TPI inh 4.8, Rv3671c protease -10.7 and FBA Mtb inh 17.6.
For COc1ccc(/C=N\N=C2/SC(CC(=O)O)C(=O)N2c2ccc(O)cc2)cc1OC (stereo unspecified) the results were Mtb UGM inh 0.7, GDH-TPI inh 43.5*, Rv3671c protease -1.6 and FBA Mtb inh -0.4.
O=C(CN1C(=O)NC2(CCCC2)C1=O)NCc1ccc(Cl)cc1 was read as Mtb UGM inh -0.3, GDH-TPI inh -2.2, Rv3671c protease 9.4 and FBA Mtb inh 1.7.
`COc1ccc(N2CCN(c3cc(C(=O)NC4CCCCC4)ncn3)CC2)cc1OC` gave GDH-TPI inh 6.2 and FBA Mtb inh 1.7.
For Nc1nc(Nc2cccc(F)c2)nc(N2CCOCC2)c1[N+](=O)[O-] the results were Mtb UGM inh 2.5, GDH-TPI inh 36.5*, Rv3671c protease 7.8 and FBA Mtb inh -1.5.
COc1cc(NC(=O)COc2ccccc2[N+](=O)[O-])ccc1NC(=O)c1cccs1 was read as GDH-TPI inh 40.7* and FBA Mtb inh 0.0.
Screening CCOP(=O)(OCC)c1nc(-c2cccc3ccccc23)oc1NCCc1ccc(OC)cc1 returned Mtb UGM inh -2.0, GDH-TPI inh 6.7, Rv3671c protease 6.8 and FBA Mtb inh 168.4*.
Screening CN(C)Cc1ccccc1-c1cccc2nccn12 returned GDH-TPI inh 9.3 and FBA Mtb inh 142.4*.

From PubChem
